# Source: PubChem BioAssay
# Shown are actives, neighbours in structure and some others; about 12% of the full set was active somewhere.
# CHOP inhibitor = CHOP inhibition in unfolded protein response | CHO-K1 CHOP-promoter luciferase, tunicamycin-induced, 15-18 h | inhibition, % at 10 µM | 220,000 compounds, 3.8% hits | AID 2732;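 active = compounds that reduced the stress-induced luciferase reporter signal by more than about 70% of percent inhibition, limit read from the data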;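 note: 0% = tunicamycin plus vehicle and 100% = wells without tunicamycin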
# Arbovirus inh = arbovirus infection inhibition; arbovirus infection cell-based antiviral screen; inhibition, % at 10 µM; 200,000 compounds, 0.37% hits; AID 1251; in the data active = inhibition above about 30%
# Lmaj promast = Leishmania major promastigote growth inhibition; Leishmania major promastigotes, resazurin fluorescence viability; inhibition, % at 10 µM; AID 1063; 200,000 compounds, 9% hits; in the data active = inhibition above about 50%;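 note: promastigotes grown with compound for 44 hours at 28 °C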
# WT yeast gro inh = growth inhibition of WT yeast, mitochondrial fusion screen; mitochondrial fusion phenotypic screen, WT strain; inhibition, % at 10 µM; 190,000 compounds, 2.1% hits; AID 1362; in the data active = inhibition above about 58%; tested in S. cerevisiae
# Active calls of the source: *; nt = no result given; ! = a repeat was not active.
SMILES,CHOP inhibitor,Arbovirus inh,Lmaj promast,WT yeast gro inh
COc1ccc(OC)c(Nc2nc(-c3sc(C)nc3C)cs2)c1,21,-8,21,7
CCC1Oc2ccc(C)cc2N(CC(=O)N(Cc2ccc(C)o2)C2CCCC2)C1=O (centres undefined),10,-19,21,65*
CC1(C)CC(=O)/C(=C\c2cccc([N+](=O)[O-])c2)C(C)(C)N1,-5,-7,100*,21
CC1(C)CC(=O)c2cc(C(=O)NCc3ccco3)c(=O)n(-c3ccc(Cl)cc3)c2C1,33,-2,45,-14
N#CC1=C(N)Oc2cc(O)ccc2C1c1ccccc1 (centres undefined),21,-5,-8,-5
O=C(NC1CCS(=O)(=O)C1)c1ccc(-c2ccc(Br)cc2)o1 (centres undefined),-19,0,18,82*
COc1ccc(S(=O)(=O)NCC2CCC(C(=O)N3CCC4(CC3)OCCO4)CC2)cc1 (centres undefined),-2,-12,-5,-6
CCN(CC)c1ccc(N=Cc2ccc(N(CC)CC)cc2O)cc1,-3,3,100*,27
CC(C)c1nc(SCC(=O)Nc2nc3c(s2)CCCC3)c2ccccc2n1,66,-14,5,62*
CCOP(=O)(OCC)c1nc(-c2cccc3ccccc23)oc1NCc1ccc(OC)cc1,52,-27,71*,17
COc1ccc(NC(=O)c2ccc3c(=O)n(-c4ccc(OC)cc4OC)c(=S)[nH]c3c2)c(OC)c1,7,-7,69*,7
COc1ccc(C2C(C#N)=C(N)N(c3sc4c(c3C#N)CCCC4)C3=C2C(=O)CC(C)(C)C3)cc1OC (centres undefined),32,-18,21,6
CC(=O)Nc1ccccc1C(=O)C(=O)Nc1ccc(C(=O)N2CCOCC2)cc1,0,4,-1,-2
CCCCCCc1cc2cc(S(=O)(=O)c3ccc(F)cc3)c(=O)oc2cc1O,94*,2,-2,8
O=C(Nc1nc(-c2ccccn2)cs1)c1ccc(Br)s1,-29,-21,100*,60*
CC(C)C[C@H](N)c1cn([C@@H](CCCCN)C(=O)N2CCNCC2)nn1,12,6,-3,0
C#CCSc1nnc(CSc2nc3ccccc3s2)n1-c1ccccc1,30,-7,50*,29
CC1CCN(C(=O)c2cc(F)c(F)cc2Cl)CC1,-2,3,-1,-19
CN1C(=O)C2(c3ccccc31)N(C)CC(c1ccccc1)C21SC(=S)N(Cc2ccco2)C1=O (centres undefined),-18,-3,99*,28
COc1ccc(NS(=O)(=O)c2cc(NC(=O)c3cc(F)c(F)c(F)c3F)ccc2N2CCCC2)cc1,7,nt,nt,nt
COCc1cc(C)nc(Oc2ccccc2)c1C#N,-3,-3,-9,-11
CCN1CCN(C(=S)Nc2ccc(Cl)cc2Cl)CC1,16,5,-6,-3
O=S(=O)(c1ccc2ccccc2c1)N1CCN(C2Cc3ccccc3C2)CC1,28,0,86*,-6
COC(=O)c1ccc(CSc2nc3ccccc3c(=O)n2CC(C)C)o1,24,-7,22,58*
Fc1ccc(C(c2nnnn2CCc2ccccc2)N2CCCc3ccccc32)cc1 (centres undefined),51,-20,76*,8
SMILES,CHOP inhibitor,Arbovirus inh,Lmaj promast,WT yeast gro inh
O=C(O)CCC(=O)NNC(=O)c1cccs1,-13,1,-3,-1
COc1ccc(CCN2C(=O)CC(NNC(=O)c3ccc(F)cc3)C2=O)cc1OC (centres undefined),5,-1,3,-4
O=C(N/N=C1\CC(c2ccccc2)Oc2ccccc21)c1cccnc1 (centres undefined),20,-22,-1,-7
CCOC(=O)C1CCCN(C(=O)c2ccccc2[N+](=O)[O-])C1 (centres undefined),8,9,-6,-9
Cc1csc(NC(=O)c2cc3c(s2)CCCC3)n1,nt,-9,96*,41
COC(=O)N/N=C/c1sc(N2CCCCC2)nc1-c1cccs1,5,-2,42,15
O=[N+]([O-])c1ccc(NC2CCCC2)cc1,-2,-3,43,3
COc1ccc(-c2oc3ncnc(NCCCN4CCOCC4)c3c2-c2ccc(OC)cc2)cc1,15,-21,75*,7
O=C(NC1CCCCC1)C(=S)NCCc1ccccc1,7,16,-3,0
O=C(Nc1cccc(S(=O)(=O)Nc2ccccc2F)c1)c1ccc2ccccc2n1,14,12,5,87*
COc1ccc(NC(=S)N2CCCCCC2)cc1OC,-10,-2,-6,-10
O=C(CN(Cc1ccccc1)S(=O)(=O)c1ccccc1)N/N=C/c1ccccc1C(=O)O,7,-2,-4,-14
CCOC(=O)c1cc(C#N)c(N2CCN(c3ccc(OC)cc3)CC2)[nH]c1=O,47,10,-2,-5
O=C(NC(=S)N(CC1CCC1)CC1CCCO1)c1cccc([N+](=O)[O-])c1 (centres undefined),-24,-7,1,53
CCOC(=O)c1c(C)[nH]c(C)c1C(=O)COC(=O)c1cccc(S(=O)(=O)NC)c1,-16,3,80*,-12
